Consider 86 compounds from article PMC4336329 (PLoS ONE, 2015).

Hit rate of the full screen: of about 310,000 compounds, about 14,000 (4.5%) showed an effect of 50% or more. The effect is printed as a negative number. The entries come from a sample that favours strong results as a whole.
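Note: peak tail current of the secondary pulse compared with the same well before compound.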

The target of the assay is human ether-à-go-go-related gene (hERG) potassium channel (human, UniProt Q12809). Briefly: primary screen, population patch clamp on CHO cells stably expressing hERG; higher = less effect of the substance.
Sequence of human ether-à-go-go-related gene (hERG) potassium channel (Q12809 whole entry, looked up): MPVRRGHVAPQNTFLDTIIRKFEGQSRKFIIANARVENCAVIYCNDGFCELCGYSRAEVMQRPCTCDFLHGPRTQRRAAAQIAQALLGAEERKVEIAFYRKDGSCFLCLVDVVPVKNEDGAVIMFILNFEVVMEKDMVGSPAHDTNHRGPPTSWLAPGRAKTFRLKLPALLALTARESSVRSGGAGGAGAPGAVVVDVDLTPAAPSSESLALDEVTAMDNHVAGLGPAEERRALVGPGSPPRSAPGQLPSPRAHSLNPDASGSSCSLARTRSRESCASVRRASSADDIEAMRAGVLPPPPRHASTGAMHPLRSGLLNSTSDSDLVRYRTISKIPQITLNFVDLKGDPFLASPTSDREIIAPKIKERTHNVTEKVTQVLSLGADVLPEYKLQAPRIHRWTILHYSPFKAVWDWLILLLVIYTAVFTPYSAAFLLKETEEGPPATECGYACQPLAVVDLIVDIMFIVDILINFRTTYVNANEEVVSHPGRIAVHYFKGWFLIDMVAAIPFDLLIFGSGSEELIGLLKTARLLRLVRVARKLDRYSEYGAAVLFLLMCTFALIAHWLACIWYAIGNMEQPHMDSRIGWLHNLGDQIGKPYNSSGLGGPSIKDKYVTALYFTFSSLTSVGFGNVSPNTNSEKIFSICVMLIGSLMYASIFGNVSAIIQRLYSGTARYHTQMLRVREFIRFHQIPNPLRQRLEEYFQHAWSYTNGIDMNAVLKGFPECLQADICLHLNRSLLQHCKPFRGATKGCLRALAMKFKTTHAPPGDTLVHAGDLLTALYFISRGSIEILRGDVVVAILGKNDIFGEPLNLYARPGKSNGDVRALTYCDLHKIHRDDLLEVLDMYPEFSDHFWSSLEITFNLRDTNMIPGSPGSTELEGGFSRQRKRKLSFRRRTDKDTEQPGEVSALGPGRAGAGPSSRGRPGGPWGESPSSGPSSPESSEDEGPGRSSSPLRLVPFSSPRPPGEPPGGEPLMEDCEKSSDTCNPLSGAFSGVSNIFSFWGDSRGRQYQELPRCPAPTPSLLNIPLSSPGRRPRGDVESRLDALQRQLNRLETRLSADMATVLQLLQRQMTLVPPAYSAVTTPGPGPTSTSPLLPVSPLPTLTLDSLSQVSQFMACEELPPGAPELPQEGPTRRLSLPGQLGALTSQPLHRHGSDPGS
Turning to `COc1ccc(C2c3ccc4ccccc4c3Oc3ncn4nc(Cc5ccccc5)nc4c32)cc1OC` (centres unmarked), the “hERG current change (%, negative = inhibition) at 10uM” value was 13.2%. Take `O=C(CSc1nnnn1-c1ccccc1)NCC1(N2CCOCC2)CCCCC1`: the “hERG current change (%, negative = inhibition) at 10uM” value is recorded as -21.3%.

As for `Cn1cccc1/C=N\NC(=O)C1COc2ccc(C(C)(C)C)cc2O1` (centres unmarked), the “hERG current change (%, negative = inhibition) at 10uM” value is -3.42%.

Regarding `CCOC(=O)c1oc2ccccc2c1NC(=O)CN1CCOCC1`, the “hERG current change (%, negative = inhibition) at 10uM” value worked out at 6.54%. Take `Cn1c(=O)c2ccccc2n(Cc2ccccc2Cl)c1=O`: the “hERG current change (%, negative = inhibition) at 10uM” value stood at 0.661%. Under `CC1CCCN(CCCOc2ccc(Cl)cc2Br)C1.O=C(O)C(=O)O` (centres unmarked) stands -70.5%; under `Cc1cccc(-c2nnc(SCC#N)n2Cc2ccccc2)c1`, -66.6%. As for `COCc1nnc(NC(=O)c2cc(C(=O)OC)cc([N+](=O)[O-])c2)s1`, the “hERG current change (%, negative = inhibition) at 10uM” value is -2.76%. As to `CCCOc1ccc(C(=O)Nc2ccc(N3CCN(C(=O)c4ccco4)CC3)cc2)cc1`, the “hERG current change (%, negative = inhibition) at 10uM” value is listed as 13.2%.

For the compound `O=C(COC(=O)Cn1nc(-c2ccccc2)oc1=O)Nc1ccc(F)cc1`, the “hERG current change (%, negative = inhibition) at 10uM” value stood at 4.6%. Consider `COc1ccccc1N1CCN(C(=O)c2cn(-c3ccccc3)nc2-c2cccnc2)CC1`, for which the “hERG current change (%, negative = inhibition) at 10uM” value is listed as -50.2%. With `Cc1ccc(N2C(=O)C3CC(c4ccccc4)=C4C5C=CC(C6C(=O)N(c7ccc(C)cc7C)C(=O)C56)C4C3C2=O)c(C)c1` (centres unmarked), the “hERG current change (%, negative = inhibition) at 10uM” value stood at 7.82%. Under `Cc1cc(=O)[nH]c(N/N=C/c2ccc(Br)s2)n1` stands -13.9%. Under `CCOc1cc(C(=O)N2CCc3cc(OC)c(OC)cc3C2)ccc1OC(F)F` stands -35.7%. As for `O=C(CSc1nnc(NC(=O)c2c(F)cccc2F)s1)NC1CC1`, the figure is 21.9%; as for `O=[N+]([O-])c1ccccc1NC1CCN(Cc2ccccc2)CC1`, -64.4%; as for `CN(C)c1nc(N)c([N+](=O)[O-])c(NCC2CCCO2)n1` (centres unmarked), 7.07%. Take `COc1ccc2c(=O)c3c(=O)n(-c4ccc(C)cc4)c(-c4ccccc4)nc3oc2c1`: the “hERG current change (%, negative = inhibition) at 10uM” value was 6.84%.

Regarding `COc1cccc(CNC(=O)CCC2CCCN(C(=O)c3ccc(F)c(Cl)c3)C2)c1` (centres unmarked), the “hERG current change (%, negative = inhibition) at 10uM” value is -16.6%. As for `CCC(C)C(NC(=O)c1ccccc1NC(=O)c1ccc(OC)cc1)C(=O)NCCCn1ccnc1` (centres unmarked), the figure is -1.96%; as for `Cc1ccc(C)c(OCC(O)CN2CCC(C)CC2)c1C` (centres unmarked), -33.6%; as for `CCCC(C)c1nnc(NC(=O)C2CC(=O)N(CCc3ccc(F)cc3)C2)s1` (centres unmarked), -30.1%. On to `CCOc1cc(C)nc(N2CCC(C(=O)Nc3ccccc3OCC)CC2)n1`, for which the “hERG current change (%, negative = inhibition) at 10uM” value was found to be 5.62%. Consider `Cl.OC(COCc1ccccc1)CN1CCN(Cc2ccc3c(c2)OCO3)CC1` (centres unmarked), for which the “hERG current change (%, negative = inhibition) at 10uM” value is recorded as -45%. Take `COc1ccc(C(=O)C2CCCN(Cc3ccc(C)s3)C2)cc1OC` (centres unmarked): the “hERG current change (%, negative = inhibition) at 10uM” value is reported as -71.6%. With `COc1ccc(N2CCN(C(=O)CC(NC(N)=O)c3cccc(Oc4ccccc4)c3)CC2)cc1` (centres unmarked), the “hERG current change (%, negative = inhibition) at 10uM” value is on record as -7.97%.

For the compound `CC(C)Cc1ccc(C(C)C(N)=Nc2ccc(O)cc2)cc1.Cl` (centres unmarked), the “hERG current change (%, negative = inhibition) at 10uM” value is given as -80.2%. With `O=C(Nc1ccc(F)cc1F)N1CCN(c2ncccn2)CC1`, the “hERG current change (%, negative = inhibition) at 10uM” value is on record as -8.77%. On to `CCC1C(=O)C(C)(C)C(=O)OC1c1ccc([N+](=O)[O-])cc1` (centres unmarked), for which the “hERG current change (%, negative = inhibition) at 10uM” value is recorded as -7.26%. As for `COc1ccc(N2CCN(C(=O)CSc3ccc([N+](=O)[O-])cc3)CC2)cc1`, the figure is -68.4%. Under `CCc1ccc(NC(=O)CCn2c(=O)oc3ccccc32)cc1` stands -10.1%; under `CCN(CC)C(=O)Oc1nnc(SC(C)C)n1-c1ccc(Cl)cc1`, -4.75%. Turning to `CCOC(=O)c1cc(NC(=O)COc2ccc([N+](=O)[O-])cc2)cc(C(=O)OCC)c1`, the “hERG current change (%, negative = inhibition) at 10uM” value turned out to be -12.9%. Under `CCC1(c2ccccc2)NC(=O)N(CC(=O)Nc2ccccc2C(=O)NC2CCCC2)C1=O` (centres unmarked) stands -53.8%. Regarding `CN(C)C(=O)Oc1cccc(OCc2n(C)c3ccccc3[n+]2C)c1.[Cl-]`, the “hERG current change (%, negative = inhibition) at 10uM” value was found to be 14.7%. As for `Cc1cc(S(=O)(=O)Nc2ccc(C(=O)NCC(c3ccco3)N3CCCCC3)cc2)ccc1F` (centres unmarked), the figure is -41.2%. For the compound `CC(C)N(C(=O)CN1CCN(C(=O)C2COc3ccccc3O2)CC1)C(C)C` (centres unmarked), the “hERG current change (%, negative = inhibition) at 10uM” value turned out to be -0.817%.

Take `CCN(C(=O)CSc1ccc2ccccc2n1)C1CCS(=O)(=O)C1` (centres unmarked): the “hERG current change (%, negative = inhibition) at 10uM” value was -7.61%.

As to `CCN(CC(=O)NCc1ccc(F)cc1)C(=O)c1cc2ccccc2o1`, the “hERG current change (%, negative = inhibition) at 10uM” value is reported as -55.9%.

With `Cc1c(NC(=O)/C(C#N)=C/c2c(Oc3ccccc3)nc3ccccn3c2=O)c(=O)n(-c2ccccc2)n1C`, the “hERG current change (%, negative = inhibition) at 10uM” value is 5.93%. Regarding `COc1ccccc1N1CCN(CCCNc2c(C)c(=O)n(C)c(=O)n2C)CC1`, the “hERG current change (%, negative = inhibition) at 10uM” value is -5.42%. On to `Cc1nn(C(=O)CN2C(=O)c3ccccc3C2=O)c(C)c1Br`, for which the “hERG current change (%, negative = inhibition) at 10uM” value is listed as 5.28%.

For `CN(C)S(=O)(=O)c1cccc(NC(=S)N/N=C/C(c2ccccc2)c2ccccc2)c1`, the “hERG current change (%, negative = inhibition) at 10uM” value worked out at 1.1%. Under `CC(=O)c1ccc(OCC(O)CN2CCN(Cc3ccc4c(c3)OCO4)CC2)cc1.Cl` (centres unmarked) stands -49.8%; under `COCCC(=O)N1CCC(Oc2ccc(C(=O)N(C)C(C)c3ccon3)cc2)CC1` (centres unmarked), 13.1%.

Regarding `Cn1c(Cn2c(=O)sc3ccccc32)nnc1SCC(=O)NCc1ccccc1`, the “hERG current change (%, negative = inhibition) at 10uM” value is recorded as -0.25%. On to `O=C(CSc1ccsc1[N+](=O)[O-])NCCc1ccccc1`, for which the “hERG current change (%, negative = inhibition) at 10uM” value is 2.6%. For the compound `O=C(NCc1ccc2c(c1)OCO2)c1ccc(CN2CCOCC2)cc1`, the “hERG current change (%, negative = inhibition) at 10uM” value is 15.3%. On to `Cc1cn(C(=O)c2cccc(Br)c2)c(C)n1`, for which the “hERG current change (%, negative = inhibition) at 10uM” value was determined as 15%. As for `O=C(NC1CCCCC1)N1CCc2[nH]c3ccccc3c2C1`, the figure is 3.15%; as for `COC(=O)c1ccsc1NC(=O)CN1CCN(Cc2ccc3c(c2)OCO3)CC1`, -78.4%. Regarding `O=C(c1cccs1)c1coc2ccc(O)c(CN3CCOCC3)c12`, the “hERG current change (%, negative = inhibition) at 10uM” value is given as -69.1%. Under `COc1ccc(S(=O)(=O)Cc2ccc(C(=O)NCCc3cc(OC)ccc3OC)o2)cc1` stands -39.6%; under `COc1cc(C)c(Cl)c(C)c1S(=O)(=O)NC1CC(C)(C)NC(C)(C)C1`, 7.91%. For `CC(=O)c1ccc(NC(=O)C2CCCN2S(=O)(=O)c2cccc3cccnc23)cc1` (centres unmarked), the “hERG current change (%, negative = inhibition) at 10uM” value is recorded as 7.11%. As for `COC(=O)c1ccccc1C(=O)N1CCOCCN(C(=O)c2ccccc2C(=O)OC)CCOCC1`, the “hERG current change (%, negative = inhibition) at 10uM” value is 0.0748%. As for `Nn1c(SCC(=O)NCC2CCCO2)nnc1-c1ccc(OC(F)F)cc1` (centres unmarked), the figure is -68.5%; as for `Cc1ccc(OCC(=O)N2CCN(C(=O)Cc3ccccc3)CC2)cc1`, -38.4%. As for `Cc1cccc(NC(=O)C2CCN(C(=O)NC3CCCCC3)CC2)c1`, the figure is 7.39%; as for `CN1CCN(c2nc(-c3ccncc3)nc3ccccc23)CC1`, -67.4%. Take `Cc1cc(=O)oc2cc(NC(=O)c3ccccc3OC(F)F)ccc12`: the “hERG current change (%, negative = inhibition) at 10uM” value is 26.9%. As for `CCOc1ccc(NC(=O)CN2CCN(CC(=O)Nc3ccc(Cl)c(C(F)(F)F)c3)CC2)cc1`, the “hERG current change (%, negative = inhibition) at 10uM” value was -57%. On to `O=C(NC1CC1)C1=C[C@@H](c2coc3ccccc3c2=O)C[C@@H](OCCCCO)O1`, for which the “hERG current change (%, negative = inhibition) at 10uM” value is -23.8%.

For `Cc1ccc(S(=O)(=O)Nc2cccc(C(=O)N3CCCC3)c2)cc1F`, the “hERG current change (%, negative = inhibition) at 10uM” value is on record as -0.933%.

On to `CC(C)NC(=O)c1ccc(S(=O)(=O)N(C)C)cc1`, for which the “hERG current change (%, negative = inhibition) at 10uM” value is 0.0301%.

On to `Cc1ccc2nc(SCC(=O)Nc3ccc4c(c3)CCC4)[nH]c2c1`, for which the “hERG current change (%, negative = inhibition) at 10uM” value was found to be 8.84%.

As to `CCCCCOC(=O)C1=C(C)NC(=O)NC1c1ccc2c(c1)OCO2` (centres unmarked), the “hERG current change (%, negative = inhibition) at 10uM” value turned out to be 6.41%. For the compound `CCOc1cccc(OCCCOc2cccc3cccnc23)c1`, the “hERG current change (%, negative = inhibition) at 10uM” value is given as -8.52%. For `O=C(NNC(=O)C1CC(=O)N(Cc2ccccc2)C1)c1ccc(F)cc1` (centres unmarked), the “hERG current change (%, negative = inhibition) at 10uM” value is given as 2.46%. On to `COc1ccc(CCn2c(SCC(=O)Nc3cc(C)on3)nc3ccccc3c2=O)cc1OC`, for which the “hERG current change (%, negative = inhibition) at 10uM” value is 0.454%. `c1ccc(-c2nnc(OCc3cccnc3)c3ccccc23)cc1`: the “hERG current change (%, negative = inhibition) at 10uM” value is recorded as -83.2%. As for `COc1cc(NC(=O)Nc2ccc3c(c2)OCO3)cc(OC)c1OC`, the figure is 31.4%; as for `CCC(C)(C)NC(=O)C(c1cccnc1)N(C(=O)c1csnn1)c1ccc(C)cc1` (centres unmarked), 10.6%; as for `O=C(N/C(=C/C=C/c1ccccc1)C(=O)N1CCOCC1)c1ccccc1Cl`, -16.6%.

Take `Cc1ccccc1C(=O)c1cccn1CC(=O)N1CCCCC1`: the “hERG current change (%, negative = inhibition) at 10uM” value turned out to be 10.6%. As for `O=[N+]([O-])c1cc(S(=O)(=O)C(F)(F)F)ccc1NCC1CCCO1` (centres unmarked), the figure is 16.5%; as for `O=C(COC(=O)c1cccs1)Nc1cc(S(=O)(=O)N2CCOCC2)ccc1Cl`, -35.5%.

`CCN(CC)S(=O)(=O)c1ccc2[nH]c(=O)cc(C(=O)NCC3CCCO3)c2c1` (centres unmarked): the “hERG current change (%, negative = inhibition) at 10uM” value is -10.3%. For the compound `COc1ccc(OCCOc2ccc(/C=C3\C(=N)N4N=C(C)SC4=NC3=O)cc2)cc1`, the “hERG current change (%, negative = inhibition) at 10uM” value is recorded as 6.54%. As for `COc1ccc(C(C)NC(=S)NCc2ccc(F)cc2)cc1` (centres unmarked), the figure is 0.1%; as for `CN(C)CCNc1cnn(-c2ccccc2)c(=O)c1Cl`, 14.2%.

For the compound `O=C(/C(=N\Nc1ccc(Br)cc1)Sc1nnnn1-c1ccccc1)c1ccccc1`, the “hERG current change (%, negative = inhibition) at 10uM” value is listed as 13.8%. Under `Cc1cccc(OCC(=O)Nc2cccc(C(=O)NCC(C)C)c2)c1` stands -17.4%; under `CC1CC(C)CN(CC(O)COc2ccc3c(c2)CCC3)C1.Cl` (centres unmarked), -53.2%. For `OCCOCCNc1ncnc2c1c(-c1ccccc1)cn2-c1ccccc1`, the “hERG current change (%, negative = inhibition) at 10uM” value is reported as -50.6%. As for `Cc1nn(C)c(NC(=O)c2ccc(Cl)cc2Cl)c1Br`, the figure is -11.4%.
